Test systems include NCI-H23 lung; NCI-H226 lung; NCI-H322M lung; HOP-62 NSCLC; NCI-H460 lung; HOP-92 NSCLC; NCI-H522 lung; A549/ATCC NSCLC; 786-0 renal; COLO 205 colon; DU-145 prostate; K-562 leukemia; MALME-3M melanoma; MDA-MB-231 breast; RXF 393 renal; SF-268 CNS; SF-295 CNS; SF-539 CNS; UACC-257 melanoma; M14 melanoma.
Assay in all cases: NCI-60 one-dose screen, 48 h (100 = growth as untreated, 0 = no growth, -100 = all killed)
Common to all, as to settings: 10 µM unless noted

Compounds without any hit were thinned out: in the full panel of roughly 83,000, 20% have a hit.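 Plates (96-well) were seeded with cells, treated with compound at one concentration, and incubated for 48 hours before percent growth was determined.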 Values without a mark were called inactive. Activity calls are given as the source filed them. The calls were made as follows: active = growth percent below 10; inactive = the rest.

For the compound `O=C(N(c1ccccc1)c1ccccc1)n1cc(I)c2nc(Cl)nc(Cl)c21`, the growth with NCI-H23 lung is 72.6%; in the assay with NCI-H226 lung, 71.8%; in the assay with NCI-H322M lung, 92.6%; in the assay on HOP-62 NSCLC, 43.9%; in the assay on NCI-H460 lung, 43.8%; with HOP-92 NSCLC it was 71.8%. Moreover, the growth with NCI-H522 lung is 3.35% (active); in the assay with A549/ATCC NSCLC, 60.2%; in the assay with 786-0 renal, 57.7%; in the assay on COLO 205 colon, 79.4%; in the assay on DU-145 prostate it was 43.3%; in the assay with K-562 leukemia, 20.8%. Also, the growth is 73.4% with MALME-3M melanoma; 67.6% with MDA-MB-231 breast; 40.1% in the assay on RXF 393 renal; 34.3% in the assay on SF-268 CNS; 48.2% in the assay on SF-295 CNS; 56.8% in the assay on SF-539 CNS. The growth with UACC-257 melanoma was 53.7%.
For the compound `Clc1cccc(Nc2ncnc3ccc(-c4cnc5[nH]ccc5c4)cc23)c1`, the growth was 84.4% with NCI-H23 lung; 80% in the assay with NCI-H226 lung; 18.7% in the assay with NCI-H322M lung; 86.9% with HOP-62 NSCLC; 78.3% with NCI-H460 lung; 94.5% in the assay with HOP-92 NSCLC. The growth in the assay with NCI-H522 lung is 33.9%; with A549/ATCC NSCLC, 50.1%; in the assay with 786-0 renal, -19.6% (active); with COLO 205 colon, 83.4%; with DU-145 prostate, 54%; in the assay with K-562 leukemia it was 62.1%. Further, the growth is 82.9% in the assay on MALME-3M melanoma; 75% with MDA-MB-231 breast; 73.7% in the assay with RXF 393 renal; 66.2% in the assay with SF-268 CNS; 86.8% with SF-295 CNS; 84% with SF-539 CNS. Besides, the growth in the assay on UACC-257 melanoma is 75%.
Take `CSc1nc2ccccc2cc1/C=C1/C=C(c2ccccc2)NC1=O`: the growth was 87.4% in the assay with NCI-H23 lung; 92.9% in the assay with NCI-H226 lung; 93% with NCI-H322M lung; 79.1% in the assay on HOP-62 NSCLC; 84.7% in the assay on NCI-H460 lung; 70.2% in the assay with HOP-92 NSCLC. Besides, the growth with NCI-H522 lung was 74.6%; with A549/ATCC NSCLC it was 81.9%; with 786-0 renal, 93.2%; in the assay on COLO 205 colon it was 93.8%; in the assay with DU-145 prostate it was 93.2%; in the assay with K-562 leukemia, 35.7%. Further, the growth was 86.9% in the assay on MALME-3M melanoma; 86.6% with MDA-MB-231 breast; 84.6% in the assay with RXF 393 renal; 87.2% in the assay with SF-268 CNS; 67% in the assay on SF-295 CNS; 96.4% in the assay with SF-539 CNS. The growth with UACC-257 melanoma is 86.8%.
On to `Cc1cn(-c2cc(NC(=O)c3cncc(C#Cc4cnc(N)c5ncccc45)c3)cc(C(F)(F)F)c2)cn1`, for which the growth in the assay with NCI-H23 lung is 43.5%; in the assay with NCI-H226 lung, 45.7%; in the assay with NCI-H322M lung it was 83.4%; in the assay on HOP-62 NSCLC, 70.9%; with NCI-H460 lung, 71.2%; in the assay on HOP-92 NSCLC it was 43.3%. In addition, the growth was 52.2% in the assay with NCI-H522 lung; 88.1% in the assay on A549/ATCC NSCLC; 71.6% in the assay on 786-0 renal; 28.4% in the assay on COLO 205 colon; 93.7% in the assay on DU-145 prostate; 5.81% (active) in the assay on K-562 leukemia. Further, the growth is 23.8% in the assay on MALME-3M melanoma; 47.1% in the assay on MDA-MB-231 breast; 59.6% in the assay on RXF 393 renal; 67.2% in the assay on SF-268 CNS; 91% in the assay with SF-295 CNS; 72.3% in the assay with SF-539 CNS. For the same compound, the growth with UACC-257 melanoma was 62.5%.
For `CC(C)c1ccc(C(=O)Nc2nc3ccc(O)c(CN(C)C)c3s2)cc1`, the growth in the assay on NCI-H23 lung is 88.9%; in the assay with NCI-H226 lung, 97.1%; in the assay with NCI-H322M lung it was 81.9%; with HOP-62 NSCLC it was 93.4%; in the assay on NCI-H460 lung, 59.5%; with HOP-92 NSCLC it was 81.7%. In addition, the growth in the assay with NCI-H522 lung is 79.4%; in the assay with A549/ATCC NSCLC, 80.6%; in the assay on 786-0 renal, 89.9%; in the assay with COLO 205 colon it was 84.7%; with DU-145 prostate, 63.1%; in the assay on K-562 leukemia it was 1.54% (active). Also, the growth is 71.4% in the assay with MALME-3M melanoma; 44.8% in the assay on MDA-MB-231 breast; 97.4% with RXF 393 renal; 87.2% in the assay with SF-268 CNS; 96.3% with SF-295 CNS; 69% in the assay on SF-539 CNS. Moreover, the results for the growth with UACC-257 melanoma and with M14 melanoma were 50.9% and 26.8%, respectively.
As for `COc1cc2ncnc(Nc3ccc(F)c(Cl)c3)c2cc1OCC(=O)N1CCN(c2ccccc2)CC1`, the growth in the assay on NCI-H23 lung is 88%; with NCI-H226 lung it was 92.5%; with NCI-H322M lung, 34%; in the assay with HOP-62 NSCLC it was 103%; in the assay on NCI-H460 lung, 95.6%; in the assay on HOP-92 NSCLC, 86.8%. Also, the growth was 79.9% with NCI-H522 lung; 82.9% in the assay with A549/ATCC NSCLC; 85.6% in the assay on 786-0 renal; 112% in the assay on COLO 205 colon; 62.9% in the assay with DU-145 prostate; 85.2% in the assay with K-562 leukemia. In addition, the growth was 96.3% in the assay with MALME-3M melanoma; 90.5% with MDA-MB-231 breast; 81.2% with RXF 393 renal; 82.6% with SF-268 CNS; 93.4% in the assay with SF-295 CNS; 104% with SF-539 CNS. In addition, in the assay on UACC-257 melanoma, the growth is 107%.
Consider `CCCCNCCCCCNc1cc(OC)cc2cccnc12`, for which the growth in the assay with NCI-H23 lung was 101%; in the assay with NCI-H226 lung it was 96.5%; in the assay on NCI-H322M lung, 106%; in the assay on HOP-62 NSCLC, 88%; with NCI-H460 lung it was 106%; in the assay on HOP-92 NSCLC it was 49.2%. Moreover, the growth with NCI-H522 lung is 94%; in the assay with A549/ATCC NSCLC it was 95.9%; in the assay on 786-0 renal, 90.1%; in the assay with COLO 205 colon, 93.7%; in the assay with DU-145 prostate it was 120%; in the assay with K-562 leukemia it was 76.8%. Besides, the growth is 80.8% with MALME-3M melanoma; 87.3% with MDA-MB-231 breast; 87.7% with RXF 393 renal; 95% with SF-268 CNS; 96.1% in the assay with SF-295 CNS; 92.8% with SF-539 CNS. In addition, the values for the growth with UACC-257 melanoma and with M14 melanoma were 93.1% and 97.1%, respectively.
`COc1ccc2[nH]c(C(=O)N3CCN(C(=O)OCc4ccc5c(Cl)cc(Cl)c(O)c5n4)CC3)cc2c1`: the growth in the assay with NCI-H23 lung was -85.8% (active); in the assay on NCI-H226 lung, -4.54% (active); with NCI-H322M lung, 29.1%; with HOP-62 NSCLC it was -61.5% (active); with NCI-H460 lung, -58.9% (active); with HOP-92 NSCLC, -65.4% (active). Besides, the growth is -70.8% (active) with NCI-H522 lung; -68% (active) in the assay on A549/ATCC NSCLC; -91.7% (active) in the assay on 786-0 renal; -81.6% (active) in the assay on COLO 205 colon; -88.6% (active) in the assay with DU-145 prostate; 4.22% (active) with K-562 leukemia. The growth with MALME-3M melanoma was -94.4% (active); in the assay with MDA-MB-231 breast, -82.2% (active); in the assay on RXF 393 renal, -92.9% (active); with SF-268 CNS, -91.1% (active); in the assay on SF-295 CNS it was 34%; in the assay on SF-539 CNS, -99.3% (active). Also, the results for the growth in the assay on UACC-257 melanoma and in the assay on M14 melanoma were -43.2% (active) and -66.4% (active), respectively.

Source of the values: PubChem BioAssay (NCI).
